# Bioassay records deposited in PubChem by National Center for Advancing Translational Sciences (NCATS).
# Rows were chosen to be rich in hits. Some 7% of all compounds tested hit in one or more screens of this group.
# IL1B secr inh = inhibitors of inflammasome signaling (IL-1 beta secretion); activity change, % at 57.5 µM; THP-1 LPS/ATP IL-1B secretion, AlphaLISA, 16 h; active compounds read low; actives 4.7% (n = 360,000); in the data active means activity change below about -50%; inconclusive means mostly about -30% to -49%; further: on the % scale 0 is the no-effect control and ±100 the full control effect
#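 Secreted IL-1B measured by AlphaLISA bead assay after 16 h compound exposure of THP-1 cells; compounds (final up to 57.5 uM) added 1 h before LPS (250 ng/mL) and ATP (1.25 mM) stimulation; lower signal means less secretion.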
# a7 integrin act = activates integrin-mediated alleviation for muscular dystrophy | alpha7betagal myoblasts, beta-gal FDG fluorescence, 48 h | Potency, µM (top dose mostly 38.3 µM), for the others: top-dose activation, usual class: activators | actives 0.064% (n = 350,000) | AID 624291;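 further: potency means the concentration at half of the fitted maximal effect; 100% = response of the positive control SU9516; nearly all actives have a fitted effect of over 60% in size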
#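 Alpha7betagal+/- myoblasts (passage 13) were plated 16-24 hr, then exposed to compounds (1:260 dilution of DMSO stock) for 48 hours at 37C. After MPER lysis, β-galactosidase reporter activity was read as FDG fluorescence (ex 480/em 540) after 30 minutes.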
# D3 antag = blocks the human D3 dopamine receptor; P35462; D3R cells, DiscoveRx beta-arrestin luminescence, antagonist mode; active compounds read low; max response, negative = inhibition, %; actives 2.5% (n = 360,000); AID 652054; in the data active means max response below about -50%; inconclusive means no clear call, values can overlap the other calls; further: on the % scale 0 is the no-effect control and ±100 the full control effect
# Target sequence (P35462 whole entry, looked up): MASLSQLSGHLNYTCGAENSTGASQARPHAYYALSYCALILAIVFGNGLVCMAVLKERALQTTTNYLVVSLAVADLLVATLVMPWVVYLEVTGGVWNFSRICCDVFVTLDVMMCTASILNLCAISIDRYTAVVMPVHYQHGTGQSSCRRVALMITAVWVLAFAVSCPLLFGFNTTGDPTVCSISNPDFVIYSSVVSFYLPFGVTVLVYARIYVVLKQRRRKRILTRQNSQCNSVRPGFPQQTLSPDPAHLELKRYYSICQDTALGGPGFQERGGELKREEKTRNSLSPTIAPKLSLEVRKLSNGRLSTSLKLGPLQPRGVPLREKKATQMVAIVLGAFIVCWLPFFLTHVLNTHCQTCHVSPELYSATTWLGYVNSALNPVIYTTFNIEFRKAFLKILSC
#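 Cells plated overnight at 1500 cells/well, then exposed to library compounds with dopamine controls for 90 minutes at 37 degrees C. DiscoveRx reagent added for 30–60 minutes at room temperature; luminescence read, quantitative HTS format.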
# D3 ag = activates the human D3 dopamine receptor. P35462. D3R DiscoveRx beta-arrestin cells, luminescence, 90 min. max activation, %. actives 0.58% (n = 410,000); in the data active means max activation above about 30%; further: 0% is about no effect
#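 Agonist-mode cell screen: cells plated at 1500/well and incubated overnight at 37 °C, then exposed to library compounds for 90 min at 37 °C. Detection reagent was added for 30–60 min at room temperature, and luminescence was read.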
# S2 tox = reduces viability in counter-screen for ATXN expression inhibitors. actives 0.49% (n = 400,000). S2 cells (HEK-293 line with an ATXN2-luciferase reporter) viability, CellTiter-Fluor protease fluorescence, 24 h. Potency, µM (doses to about 56.7 µM), actives largely listed as cytotoxic; further: potency means the concentration at half of the fitted maximal effect; nearly all actives have a fitted effect of over 40% in size
# ATXN2 expr inh = ATXN2 expression inhibition; HEK-293 ATXN2-luciferase reporter, luminescence, 24 h; Potency, µM (highest dose often 57 µM), for inactives: at the highest dose activity change, negative = inhibition, usual class: inhibitors; actives 0.72% (n = 360,000); AID 1745845; further: potency means the concentration at half of the fitted maximal effect; on the % scale 0 is the no-effect control and ±100 the full control effect; nearly all actives have a fitted effect of over 55% in size
#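 qHTS (up to 57 uM final) was run with 24 h compound exposure of reporter cells at 37 °C. Each well was multiplexed: SteadyGlo luminescence measured ATXN2-luciferase expression after a fluorogenic Gly-Phe-AFC viability readout (25 uM final).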
# Starred values were filed as active, the others as inactive; i = inactive; ? = inconclusive; · = no result shown. Unless noted, the call rests on the fitted dose curve; in most records, active means well fitted curve in the direction sought with a large enough effect; inconclusive means small, poorly fitted or top-dose-only effect, or another doubt; inactive means no such curve, though single readings can be large; an effect the other way counts as inactive or inconclusive.
SMILES,IL1B secr inh,a7 integrin act,D3 antag,D3 ag,S2 tox,ATXN2 expr inh
CC(=O)Nc1ccc(C(=O)/C=C/c2ccco2)cc1,-7,-35%,-3,-3,i,48%
Cc1ccc(C(=O)O)c(C(=O)Nc2nc3ccccc3s2)c1,12,-1%,10,30*,i,5%
Cc1c(C(=O)CN2CCN(c3ccccc3)CC2)c2ccccc2n1C,-5,10%,-10,-20,i,-6%
COc1cc(-c2cc(NC(C)=O)c3ncc(-c4ccccc4)n3c2)cc(OC)c1OC,-60*,·,54,6,i,2%
CN(CC(=O)Nc1ccc(Cl)cc1)c1ccc(S(=O)(=O)N2CCCCC2)cc1[N+](=O)[O-],-61*,17%,?,-12,?,-24%
C=CCN=C1NN=C(c2cc(C)n(CC=C)c2C)CS1,2,-44%,-17,-10,i,27µM*
COC(=O)CCn1nnc(-c2ccc(C(C)C)cc2)n1,15,-7%,-4,-1,i,0.5µM*
CCCCCc1c(-c2ccccc2F)ncn1CCc1ccccc1OC,-95*,·,31,11,·,?
Cc1ccccc1OCc1nc2ccccc2c(=O)n1/N=C/c1cn[nH]c1-c1ccccc1,-53*,-10%,23,7,?,?
CCOc1ccccc1N1CCN(CC(O)COCc2cccs2)CC1 (stereo not given),17,-31%,-85*,-25,i,-2%
CCCCn1c(N)c(N(CCC(C)C)C(=O)c2cc(S(=O)(=O)N3CCOCC3)ccc2F)c(=O)[nH]c1=O,-11,7%,4,2,i,-9%
Cc1ccc(N(C)C(=O)C2CCCN(c3ncnc4c3nc3n4CCCCC3)C2)cc1C (stereo not given),·,·,·,-2,?,?
O=C1C2C3CCC(O3)C2C(=O)N1c1cccc(O)c1 (stereo not given),-3,-10%,-20,1,?,211%
COc1cc(OC)c(NC(=O)C(C)n2nc(-c3ccc(C)cc3)c3c(c2=O)CCCC3)cc1Cl (stereo not given),·,·,·,1,?,-36%
COc1ccc(NC(=O)CN(C)CCOc2ccc(Cl)cc2)cc1OC,7,4%,2,-4,i,-18%
CCc1cccc(CC)c1NC(=S)NCCc1c(C)[nH]c2ccc(C)cc12,?,-53%,?,-8,?,18µM*
C=CCNC(=S)N1CCN(c2ncc(C(F)(F)F)cc2Cl)CC1,-67*,-1%,-26,-4,i,-24%
Cc1ccc(NCC(=O)Nc2cccc(F)c2)cc1S(=O)(=O)N1CCCCCC1,-75*,-53%,5,-29,i,-30%
S=C(NCc1ccccc1)NCC1COc2ccccc2O1 (stereo not given),50,13%,-17,-36,i,9%
O=C(COc1ccccc1F)NC1CCN(Cc2ccccc2)CC1,13,5%,-65*,-45,i,3%
CCN(CC)c1ccc2c(c1)oc(=O)c1c(Cl)cc(=O)oc12,-126*,-55%,-91*,-12,?,?
COc1ccc(C2C(C#N)=C(N)N(c3cccnc3)C3=C2C(=O)CCC3)cc1Cn1cc([N+](=O)[O-])cn1 (stereo not given),-12,3%,-29,-1,i,4%
CC12CN(C(=O)c3ccccc3)C3(C#N)CC1CCC23C (stereo not given),-3,-21%,-3,10,?,2%
CCN1CNC(=S)N(c2ccccc2C)C1,12,?,-2,-5,·,·
NC(Cc1ccc(Cl)cc1)c1csc(Nc2ccc(C(=O)NCCCO)cn2)n1 (stereo not given),0,·,1,-3,?,-18%
COc1ccccc1C(C)NCC(=O)Nc1ccccc1C(F)(F)F (stereo not given),-28,-20%,-57*,-8,i,-5%
COCCNCC#CCOc1ccc(OC)cc1,-11,-7%,-6,-11,i,5%
